In the supplement of paper PMC10849652:
Of roughly 7,900 targets only a part is listed; those with a hit were picked by preference. About 0.6% of all pairs of compound and target were hits. Unmarked numbers belong to inactive results.

Tests used:
Experiment in all cases: log2 fold change, soluble protein after heating vs DMSO (PISA); higher = thermal stabilisation; K562 cells, 10 uM, 30 min; active = over 0.2 and 3.5 SD of the protein, either way, in both replicates (recomputed)
bafetinib = compound: Cc1ccc(NC(=O)c2ccc(CN3CC[C@H](N(C)C)C3)c(C(F)(F)F)c2)cc1Nc1nccc(-c2cncnc2)n1 [bafetinib]
Outline: (§1)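 Values are thermal stability changes relative to control samples and are taken from duplicates. They are stated as log2 fold changes. Before quantification by TMTpro 16plex LC-MS/MS with equalised channel sums, K562 cells at 2×10^6 cells/mL were treated with 10 μM compound for 30 min, heated in aliquots for 3 min across 48°C-58°C, pooled, extracted in PBS with 0.5% NP-40 at 4°C, and centrifuged at 21,000xg for 90 min to give the soluble supernatant.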

[1] = compound: Cc1cccc(CC(=O)N2CCc3c2ccc(-c2cn(C)c4ncnc(N)c24)c3F)n1
Outline: as §1

nilotinib = compound: Cc1cn(-c2cc(NC(=O)c3ccc(C)c(Nc4nccc(-c5cccnc5)n4)c3)cc(C(F)(F)F)c2)cn1 [nilotinib]
Outline: as §1

[2] = compound: Cc1nc(Nc2n[nH]c3c2CN(C(=O)N[C@H](CN(C)C)c2ccccc2)C3(C)C)c2sccc2n1
Outline: as §1

dasatinib = compound: Cc1nc(Nc2ncc(C(=O)Nc3c(C)cccc3Cl)s2)cc(N2CCN(CCO)CC2)n1 [dasatinib]
Outline: as §1

[3] = compound: Cc1ncc(-c2ccnc(Nc3ccc(S(C)(=O)=O)cc3)n2)n1C(C)C
Outline: as §1

[4] = compound: Cn1cc(-c2ccc3c(c2)CCN3C(=O)Cc2cccc(C(F)(F)F)c2)c2c(N)ncnc21
Outline: as §1

[5] = compound: Cn1cc(-c2ccc3nnc(C(F)(F)c4ccc5ncccc5c4)n3n2)cn1
Outline: as §1

tipifarnib = compound: Cn1cncc1[C@@](N)(c1ccc(Cl)cc1)c1ccc2c(c1)c(-c1cccc(Cl)c1)cc(=O)n2C [tipifarnib]
Outline: as §1

mubritinib = compound: FC(F)(F)c1ccc(/C=C/c2nc(COc3ccc(CCCCn4ccnn4)cc3)co2)cc1 [mubritinib]
Outline: as §1

Sequence of UniProt P11498 (P11498 whole entry, looked up): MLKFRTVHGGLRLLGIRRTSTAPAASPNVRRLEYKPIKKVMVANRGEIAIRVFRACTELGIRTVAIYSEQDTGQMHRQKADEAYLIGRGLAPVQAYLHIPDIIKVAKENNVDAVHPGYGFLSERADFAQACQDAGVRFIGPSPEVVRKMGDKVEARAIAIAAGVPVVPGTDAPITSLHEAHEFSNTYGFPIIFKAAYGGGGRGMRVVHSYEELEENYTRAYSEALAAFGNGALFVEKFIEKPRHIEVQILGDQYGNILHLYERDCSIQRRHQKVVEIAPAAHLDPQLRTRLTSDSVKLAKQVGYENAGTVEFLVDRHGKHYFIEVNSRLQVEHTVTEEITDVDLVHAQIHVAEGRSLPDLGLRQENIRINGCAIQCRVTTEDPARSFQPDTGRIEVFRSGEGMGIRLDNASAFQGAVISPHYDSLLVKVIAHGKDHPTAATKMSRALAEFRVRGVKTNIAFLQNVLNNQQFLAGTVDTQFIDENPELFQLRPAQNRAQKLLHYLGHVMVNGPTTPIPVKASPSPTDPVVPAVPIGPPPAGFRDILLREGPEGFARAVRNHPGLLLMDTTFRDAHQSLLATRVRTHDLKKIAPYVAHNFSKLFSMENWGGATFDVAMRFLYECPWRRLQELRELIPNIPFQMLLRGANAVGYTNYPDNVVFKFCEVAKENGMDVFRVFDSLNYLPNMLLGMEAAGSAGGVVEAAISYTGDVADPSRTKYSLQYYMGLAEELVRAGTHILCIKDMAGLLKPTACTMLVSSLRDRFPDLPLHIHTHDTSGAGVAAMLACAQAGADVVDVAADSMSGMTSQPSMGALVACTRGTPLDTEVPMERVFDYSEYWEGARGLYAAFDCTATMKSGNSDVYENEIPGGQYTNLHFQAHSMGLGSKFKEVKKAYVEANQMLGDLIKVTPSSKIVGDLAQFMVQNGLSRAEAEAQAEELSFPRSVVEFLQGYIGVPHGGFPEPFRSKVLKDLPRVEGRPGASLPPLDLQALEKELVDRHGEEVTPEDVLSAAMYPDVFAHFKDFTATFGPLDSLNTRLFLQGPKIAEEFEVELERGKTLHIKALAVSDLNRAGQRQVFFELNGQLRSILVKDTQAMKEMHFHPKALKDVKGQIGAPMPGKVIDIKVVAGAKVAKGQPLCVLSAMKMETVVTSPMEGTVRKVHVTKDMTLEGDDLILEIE
Sequence of UniProt Q9BRP1 (Q9BRP1 whole entry, looked up): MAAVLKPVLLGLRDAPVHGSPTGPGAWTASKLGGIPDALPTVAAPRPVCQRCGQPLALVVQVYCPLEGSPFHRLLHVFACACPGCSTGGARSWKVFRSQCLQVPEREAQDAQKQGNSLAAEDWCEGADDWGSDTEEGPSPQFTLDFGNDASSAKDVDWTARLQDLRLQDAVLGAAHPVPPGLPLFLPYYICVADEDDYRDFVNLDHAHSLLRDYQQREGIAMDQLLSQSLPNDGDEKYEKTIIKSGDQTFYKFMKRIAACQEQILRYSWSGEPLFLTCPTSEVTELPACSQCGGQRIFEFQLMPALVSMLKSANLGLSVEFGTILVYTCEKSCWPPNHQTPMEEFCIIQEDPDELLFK
Sequence of UniProt Q16512 (Q16512 whole entry, looked up): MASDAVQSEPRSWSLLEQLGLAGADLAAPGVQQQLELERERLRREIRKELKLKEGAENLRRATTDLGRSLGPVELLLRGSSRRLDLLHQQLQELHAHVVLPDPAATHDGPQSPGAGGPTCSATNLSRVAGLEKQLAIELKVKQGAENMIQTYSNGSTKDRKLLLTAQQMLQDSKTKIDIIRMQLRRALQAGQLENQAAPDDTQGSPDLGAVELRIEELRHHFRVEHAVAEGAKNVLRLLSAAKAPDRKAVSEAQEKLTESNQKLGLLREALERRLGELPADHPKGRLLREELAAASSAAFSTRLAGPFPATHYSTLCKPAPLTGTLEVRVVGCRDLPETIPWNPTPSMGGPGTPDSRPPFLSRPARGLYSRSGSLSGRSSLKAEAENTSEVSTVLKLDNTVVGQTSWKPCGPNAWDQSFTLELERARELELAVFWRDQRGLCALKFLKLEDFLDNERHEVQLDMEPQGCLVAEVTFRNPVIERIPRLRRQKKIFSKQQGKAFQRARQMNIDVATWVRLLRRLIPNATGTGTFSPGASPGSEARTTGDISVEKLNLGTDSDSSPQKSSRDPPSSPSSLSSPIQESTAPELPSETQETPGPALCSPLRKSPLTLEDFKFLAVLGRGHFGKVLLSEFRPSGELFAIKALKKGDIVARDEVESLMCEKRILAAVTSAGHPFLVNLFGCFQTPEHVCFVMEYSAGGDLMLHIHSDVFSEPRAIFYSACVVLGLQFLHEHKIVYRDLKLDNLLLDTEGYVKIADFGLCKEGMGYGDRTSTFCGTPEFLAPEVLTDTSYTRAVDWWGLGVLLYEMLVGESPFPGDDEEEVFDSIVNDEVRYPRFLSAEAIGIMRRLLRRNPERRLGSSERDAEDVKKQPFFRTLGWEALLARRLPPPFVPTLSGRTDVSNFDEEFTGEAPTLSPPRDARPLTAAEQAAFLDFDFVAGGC
Sequence of UniProt Q53EL6 (Q53EL6 whole entry, looked up): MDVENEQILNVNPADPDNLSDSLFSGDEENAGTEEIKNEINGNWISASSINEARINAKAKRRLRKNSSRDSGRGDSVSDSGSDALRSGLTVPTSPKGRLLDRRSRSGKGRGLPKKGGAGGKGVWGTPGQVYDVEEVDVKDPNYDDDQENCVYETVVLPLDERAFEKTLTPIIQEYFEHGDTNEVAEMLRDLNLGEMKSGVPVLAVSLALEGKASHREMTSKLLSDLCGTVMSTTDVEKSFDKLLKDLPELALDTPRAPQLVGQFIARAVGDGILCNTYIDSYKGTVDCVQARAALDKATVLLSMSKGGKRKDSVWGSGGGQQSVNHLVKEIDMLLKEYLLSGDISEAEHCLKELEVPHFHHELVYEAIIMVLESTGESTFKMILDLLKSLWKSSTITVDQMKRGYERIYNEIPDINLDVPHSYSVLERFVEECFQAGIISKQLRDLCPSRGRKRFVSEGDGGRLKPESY
Sequence of UniProt P49585 (P49585 whole entry, looked up): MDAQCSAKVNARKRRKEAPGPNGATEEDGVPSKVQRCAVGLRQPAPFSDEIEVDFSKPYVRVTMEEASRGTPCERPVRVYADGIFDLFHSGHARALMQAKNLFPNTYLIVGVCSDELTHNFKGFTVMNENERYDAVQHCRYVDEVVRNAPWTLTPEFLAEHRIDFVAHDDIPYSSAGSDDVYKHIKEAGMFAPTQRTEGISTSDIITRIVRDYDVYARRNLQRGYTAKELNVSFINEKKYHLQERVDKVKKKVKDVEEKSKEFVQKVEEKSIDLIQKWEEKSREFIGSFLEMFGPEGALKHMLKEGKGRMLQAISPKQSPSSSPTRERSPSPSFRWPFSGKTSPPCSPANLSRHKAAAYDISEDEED
Sequence of UniProt P49642 (P49642 whole entry, looked up): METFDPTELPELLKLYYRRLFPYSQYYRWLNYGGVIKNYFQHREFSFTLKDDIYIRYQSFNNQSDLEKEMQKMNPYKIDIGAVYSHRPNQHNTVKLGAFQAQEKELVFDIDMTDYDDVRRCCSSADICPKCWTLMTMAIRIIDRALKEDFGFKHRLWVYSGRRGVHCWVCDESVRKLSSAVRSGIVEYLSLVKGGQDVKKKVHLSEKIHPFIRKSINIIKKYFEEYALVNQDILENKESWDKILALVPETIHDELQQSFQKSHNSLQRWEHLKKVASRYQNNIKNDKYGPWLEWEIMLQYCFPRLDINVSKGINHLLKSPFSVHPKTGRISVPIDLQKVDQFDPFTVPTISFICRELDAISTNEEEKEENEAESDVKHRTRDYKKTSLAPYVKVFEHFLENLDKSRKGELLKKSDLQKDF
Sequence of UniProt Q8IV08 (Q8IV08 whole entry, looked up): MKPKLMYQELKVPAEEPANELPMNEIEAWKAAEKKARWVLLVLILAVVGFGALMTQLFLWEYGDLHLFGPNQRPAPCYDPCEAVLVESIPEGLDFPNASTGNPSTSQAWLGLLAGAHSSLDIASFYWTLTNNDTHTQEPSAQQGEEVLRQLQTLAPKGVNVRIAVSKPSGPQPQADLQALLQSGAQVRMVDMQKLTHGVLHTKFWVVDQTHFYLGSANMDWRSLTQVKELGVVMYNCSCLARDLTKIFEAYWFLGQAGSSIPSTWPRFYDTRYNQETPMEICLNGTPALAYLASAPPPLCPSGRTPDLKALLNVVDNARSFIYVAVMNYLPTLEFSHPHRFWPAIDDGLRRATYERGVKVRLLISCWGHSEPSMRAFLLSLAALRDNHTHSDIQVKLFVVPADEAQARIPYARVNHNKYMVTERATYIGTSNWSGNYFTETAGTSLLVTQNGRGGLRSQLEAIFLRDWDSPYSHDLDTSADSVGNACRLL
Sequence of UniProt Q15008 (Q15008 whole entry, looked up): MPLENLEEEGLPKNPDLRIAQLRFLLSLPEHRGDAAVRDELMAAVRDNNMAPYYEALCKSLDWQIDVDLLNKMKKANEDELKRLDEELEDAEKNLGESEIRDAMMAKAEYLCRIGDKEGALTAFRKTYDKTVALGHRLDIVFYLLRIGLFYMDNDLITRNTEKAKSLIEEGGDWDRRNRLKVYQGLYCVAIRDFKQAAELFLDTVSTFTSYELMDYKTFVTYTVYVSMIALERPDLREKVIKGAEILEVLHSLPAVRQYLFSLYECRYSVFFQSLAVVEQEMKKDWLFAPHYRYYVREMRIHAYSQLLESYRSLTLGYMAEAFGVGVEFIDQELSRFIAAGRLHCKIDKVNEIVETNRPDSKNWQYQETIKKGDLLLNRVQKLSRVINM
Sequence of UniProt Q9Y478 (Q9Y478 whole entry, looked up): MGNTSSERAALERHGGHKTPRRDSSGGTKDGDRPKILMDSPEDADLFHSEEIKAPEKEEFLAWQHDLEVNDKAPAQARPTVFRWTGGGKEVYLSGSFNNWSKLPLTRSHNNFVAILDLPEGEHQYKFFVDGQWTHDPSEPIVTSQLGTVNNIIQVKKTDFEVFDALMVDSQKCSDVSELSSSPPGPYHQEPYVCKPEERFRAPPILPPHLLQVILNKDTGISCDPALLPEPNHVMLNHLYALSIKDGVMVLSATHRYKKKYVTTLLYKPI

| Target | log2 fold change (bafetinib) | log2 fold change [1] | log2 fold change (nilotinib) | log2 fold change [2] | log2 fold change (dasatinib) | log2 fold change [3] | log2 fold change [4] | log2 fold change [5] | log2 fold change (tipifarnib) | log2 fold change (mubritinib) |
| --- | --- | --- | --- | --- | --- | --- | --- | --- | --- | --- |
| PDCD2L (UniProt Q9BRP1) | 0.026 | 0.077 | -0.137 | 0.035 | -0.122 | -0.062 | -0.022 | 0.015 | -0.13 | 0.018 |
| PC (UniProt P11498) | 0.096 | 0.102 | -0.014 | 0.121 | 0.005 | -0.007 | 0.047 | 0.074 | -0.097 | 0.024 |
| PDCD4 (UniProt Q53EL6) | 0.065 | -0.014 | 0.017 | 0.025 | -0.144 | 0.144 | 0.022 | 0.077 | -0.172 | 0.104 |
| PCYT1A (UniProt P49585) | -0.142 | 0.035 | -1.47 (active) | -0.129 | -0.185 | -0.04 | 0.033 | 0.001 | 0.006 | 0.176 |
| PHLDB1 isoform 2 (UniProt Q86UU1) | -0.112 | 0.117 | 0.136 | -0.265 | -0.073 | -0.128 | 0.061 | 0.016 | 0.057 | 0.14 |
| PRIM1 (UniProt P49642) | 0.046 | 0.01 | -0.034 | -0.055 | -0.161 | -0.009 | -0.033 | 0.009 | -0.073 | 0.06 |
| PPIL4 (UniProt Q8WUA2) | -0.001 | 0.002 | 0.002 | -0.483 (active) | -0.065 | -0.113 | -0.031 | -0.018 | -0.01 | 0.005 |
| PKN2 (UniProt Q16513) | 0.068 | 0.062 | 0.125 | -0.219 | -0.138 | 0.051 | 0.016 | 0.01 | -0.059 | 0.048 |
| PRKAB1 (UniProt Q9Y478) | -0.154 | 0.006 | -0.119 | -0.162 | -0.037 | -0.007 | 0.04 | -0.026 | 0.008 | -0.104 |
| PSMD6 (UniProt Q15008) | 0.115 | 0.008 | 0.022 | 0.054 | 0.059 | -0.014 | -0.083 | -0.035 | 0.03 | -0.012 |
| PEX16 isoform 2 (UniProt Q9Y5Y5) | -0.202 | 0.016 | -0.067 | 0.006 | 0.004 | -0.006 | 0.079 | 0.079 | -0.067 | 0.174 |
| QKI (UniProt Q96PU8) | -0.001 | 0.058 | -0.015 | -0.105 | -0.029 | -0.093 | -0.007 | -0.036 | -0.015 | 0.003 |
| PRKCD (UniProt Q05655) | -0.028 | -0.007 | 0.033 | -0.261 (active) | -0.049 | -0.021 | 0.027 | 0.102 | 0.008 | 0.08 |
| PLD3 (UniProt Q8IV08) | -0.308 (active) | -0.007 | -0.043 | 0.064 | -0.024 | -0.03 | -0.007 | 0.013 | -0.01 | 0.035 |
| PKN1 isoform 2 (UniProt Q16512) | -0.006 | 0.038 | -0.044 | -0.705 (active) | -0.154 | -0.019 | -0.02 | -0.008 | -0.046 | 0.098 |
| QRSL1 (UniProt Q9H0R6) | -0.036 | 0.048 | -0.041 | -0.028 | -0.171 | 0.045 | 0.037 | 0.024 | 0.002 | -0.102 |
